Experiments:
Settings in all cases: Compound Concentration (nM):1000
CAMK2G = system: CAMK2G
CAMK4 = system: CAMK4
CAMKK1 = system: CAMKK1
CAMKK2 = system: CAMKK2
CASK = system: CASK
CDC2L1 = system: T1, CDC2L1
T1 construct: gene CDK11B

CDC2L2 = system: CDC2L2
CDC2L5 = system: T2, CDC2L5
T2 construct: gene CDK13

CDK11 = system: T3, CDK11
T3 construct: gene CDK19

CDK2 = system: CDK2
CDK3 = system: CDK3
CDK4-cyclinD1 = system: CDK4-cyclinD1
CDK4-cyclinD3 = system: CDK4-cyclinD3
CDK4 = system: CDK4
CDK5 = system: CDK5
CDK7 = system: CDK7
CDK8 = system: CDK8
CDK9 = system: CDK9
CDKL1 = system: CDKL1
CDKL2 = system: CDKL2
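Further: KINOMEscan scanMAX binding as percent activity remaining versus control; lower means stronger binding.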

| Compound | Percent Control (CAMK2G) [%] | Percent Control (CAMK4) [%] | Percent Control (CAMKK1) [%] | Percent Control (CAMKK2) [%] | Percent Control (CASK) [%] | Percent Control (CDC2L1) [%] | Percent Control (CDC2L2) [%] | Percent Control (CDC2L5) [%] | Percent Control (CDK11) [%] | Percent Control (CDK2) [%] | Percent Control (CDK3) [%] | Percent Control (CDK4-cyclinD1) [%] | Percent Control (CDK4-cyclinD3) [%] | Percent Control (CDK4) [%] | Percent Control (CDK5) [%] | Percent Control (CDK7) [%] | Percent Control (CDK8) [%] | Percent Control (CDK9) [%] | Percent Control (CDKL1) [%] | Percent Control (CDKL2) [%] |
| --- | --- | --- | --- | --- | --- | --- | --- | --- | --- | --- | --- | --- | --- | --- | --- | --- | --- | --- | --- | --- |
| COc1cccc(-c2c[nH]c3c(N/N=C/c4ccncc4)ncnc23)c1 [GW814408X] | 100 | 100 | 100 | 95 | 44 | 81 | 53 | 87 | 100 | 62 | 67 | 26 | 25 | 100 | 82 | 2.2 | 100 | 65 | 15 | 26 |
| COc1cccc(-n2ncc3c(N/N=C/c4ccncc4)ncnc32)c1 [GW784752X] | 100 | 100 | 100 | 100 | 68 | 100 | 97 | 83 | 100 | 72 | 100 | 49 | 72 | 93 | 90 | 8.1 | 100 | 100 | 51 | 46 |
| CC1=C(C(=O)Nc2ccc3[nH]ncc3c2)C(c2ccc3ccccc3c2)CC(=O)N1 (stereo not drawn) [GSK270822A] | 79 | 100 | 70 | 69 | 86 | 100 | 90 | 85 | 90 | 100 | 99 | 63 | 94 | 94 | 100 | 88 | 71 | 100 | 91 | 93 |
| CC(C)COC(=O)c1ccc2c(c1)/C(=C/Nc1ccc(S(N)(=O)=O)cc1)C(=O)N2 [GW416981X] | 100 | 100 | 97 | 100 | 95 | 100 | 100 | 65 | 100 | 15 | 42 | 3.8 | 13 | 91 | 36 | 3.7 | 86 | 100 | 52 | 24 |
| O=C1Nc2ccc(C(=O)c3ccco3)cc2C1=Cc1cc(Cl)c(O)c(Cl)c1 [GW406108X] | 77 | 100 | 43 | 31 | 87 | 100 | 98 | 99 | 100 | 100 | 100 | 78 | 94 | 94 | 89 | 76 | 80 | 100 | 88 | 100 |
| C/C(Nc1ccc(S(N)(=O)=O)cc1)=C1/C(=O)Nc2ccccc21 [GW335962X] | 95 | 100 | 76 | 82 | 87 | 100 | 81 | 65 | 100 | 87 | 100 | 29 | 64 | 100 | 100 | 74 | 78 | 100 | 85 | 82 |
| COc1cc(C=NNc2ncnc3c2cnn3-c2ccccc2)ccc1O [GW513184X] | 100 | 100 | 100 | 100 | 64 | 100 | 100 | 96 | 100 | 66 | 97 | 89 | 81 | 100 | 64 | 4 | 100 | 100 | 80 | 22 |
| COc1ccc(COc2ccc(Cc3cnc(N)nc3N)cc2OC)cc1 [GW632580X] | 99 | 100 | 95 | 98 | 98 | 97 | 75 | 72 | 89 | 100 | 100 | 99 | 93 | 94 | 93 | 100 | 100 | 100 | 82 | 100 |
| Cl.O=C(Nc1ccc(Oc2ccc3[nH]c(NC(=O)c4ccccc4)nc3c2)cc1)Nc1cc(C(F)(F)F)ccc1F [GW709042A] | 100 | 100 | 100 | 100 | 93 | 92 | 100 | 100 | 23 | 100 | 100 | 92 | 100 | 84 | 100 | 32 | 54 | 81 | 92 | 69 |
| CC1=C(C(=O)Nc2ccc3[nH]ncc3c2)C(c2ccc(Cl)c(Cl)c2)CC(=O)N1 (stereo not drawn) [GSK299115A] | 95 | 100 | 95 | 85 | 96 | 100 | 96 | 77 | 91 | 100 | 100 | 74 | 100 | 80 | 100 | 83 | 47 | 100 | 96 | 80 |
| CCc1ccc(Oc2nccc(-c3c(-c4ccc(F)cc4)ncn3C3CCNCC3)n2)cc1 [SB-242719] | 100 | 100 | 100 | 100 | 83 | 89 | 66 | 100 | 95 | 100 | 100 | 94 | 76 | 91 | 100 | 88 | 86 | 100 | 86 | 96 |
| O=C(Nc1n[nH]c2nc(-c3ccc(O)cc3)c(Br)cc12)C1CC1 [SB-725317] | 100 | 100 | 100 | 100 | 100 | 100 | 100 | 90 | 100 | 51 | 16 | 2.5 | 4.4 | 100 | 100 | 19 | 100 | 95 | 98 | 60 |
| COc1cc2ncnc(Nc3ccc4c(cnn4Cc4ccccc4)c3)c2cc1OC.Cl [GW282449A] | 100 | 100 | 100 | 100 | 93 | 100 | 100 | 100 | 100 | 100 | 100 | 100 | 100 | 100 | 100 | 100 | 100 | 100 | 100 | 95 |
| COc1ccc2c(-c3ccnc(Nc4cccc(OC(F)(F)F)c4)n3)cnn2n1 [GW810372X] | 100 | 100 | 91 | 81 | 96 | 100 | 100 | 100 | 100 | 100 | 100 | 90 | 74 | 83 | 100 | 61 | 90 | 97 | 77 | 18 |
| CN(C)CCNC(=O)Nc1ccc(N(C)c2ccnc(Nc3ccc(CS(C)(=O)=O)cc3)n2)cc1.Cl [GW830900A] | 100 | 100 | 99 | 93 | 91 | 100 | 89 | 100 | 100 | 98 | 100 | 81 | 100 | 97 | 85 | 65 | 75 | 98 | 88 | 28 |
| NS(=O)(=O)c1ccc(N/N=C2\C(=O)Nc3ccc(C(=O)NCCc4c[nH]cn4)cc32)cc1 [GW300660X] | 100 | 100 | 100 | 100 | 100 | 100 | 100 | 79 | 100 |  | 100 | 12 | 30 | 100 | 100 | 33 | 100 | 100 | 55 | 100 |
| CCS(=O)(=O)c1ccc(OC)c(Nc2ncc(-c3cccc(F)c3)o2)c1 [GW621970X] | 100 | 100 | 100 | 100 | 90 | 100 | 99 | 100 | 100 | 100 | 100 | 99 | 100 | 100 | 100 | 85 | 100 | 100 | 100 | 100 |
| COc1ccc2cc(-c3c(-c4ccncc4)nc(-c4ccc(S(C)(=O)=O)cc4C)n3C)ccc2c1 [SB-633825] | 76 | 87 | 77 | 73 | 84 | 92 | 96 | 91 | 100 | 79 | 100 | 68 | 90 | 91 | 95 | 85 | 78 | 74 | 87 | 100 |
| CCn1c(-c2nonc2N)nc2c(C#CC(C)(C)O)nc(OCCNC)cc21.Cl [GSK949675] | 100 | 100 | 100 | 100 | 100 | 100 | 100 | 100 | 100 | 100 | 100 | 100 | 92 | 100 | 85 | 88 | 100 | 100 | 90 | 100 |
| NS(=O)(=O)c1ccc(Nc2ncc(-c3ccccc3)o2)cc1 [GW572399X] | 100 | 100 | 100 | 100 | 94 | 100 | 100 | 26 | 100 | 100 | 100 | 60 | 88 | 95 | 100 | 21 | 93 | 100 | 80 | 65 |
